# From PubChem BioAssay
# Tested on: Human papillomavirus type 1a E7 protein (residues 1-88)
# Assay: HPV1a E7 small-molecule binders, primary screen, biochemical, small-molecule microarray, residues 1-88, 635 nm (AID 1129)
# Details: small-molecule microarray binding, fluorescence 635 nm; higher = more signal
row,Compound,composite z-score
1,CO[C@H]1COC(=O)CC=C[C@@H](C)COC(=O)[C@@H](C)NC(=O)CC=C[C@@H]1C,-1.53
2,C=CCN1C(=O)[C@@]2(O[C@@H](CCn3cc([C@H](O)c4ccccc4)nn3)[C@H]([Si](C)(C)c3ccc(OC)cc3)[C@H]2C)c2cc(N3CCOC3=O)ccc21,1.16
3,CCCC/C=C/[C@H]([C@@H](O)Cc1ccccc1)N(CC#Cc1ccccc1)Cc1ccccc1Br,-0.462
4,CCOC(=O)[C@H]1C/C=C/C[C@H](C(=O)OCC)C(=O)O[C@H]2[C@@H](OC)O[C@H](CO)[C@@H](OC(=O)Nc3ccc(Br)cc3)[C@@H]2OC1=O,1.21
5,COC(=O)c1c(CC[C@@H](CO)NC(=O)N[C@H](Cn2cc(-c3cncn3C)nn2)C(C)C)oc(C(C)=O)c1C(=O)OC,0.722
6,COc1ccc([Si](C)(C)[C@H]2[C@H](CCO)O[C@@]3(C(=O)N(Cc4ccc(N5CCCCC5=O)cc4)c4ccccc43)[C@@H]2C)cc1,1.1
7,O=C1c2ccccc2[C@](Cc2ccccc2I)(C(=O)O)[C@H](c2ccc(CO)cc2)N1C1CCCCC1,1.24
8,CCCNC(=O)[C@@]1(Sc2ccc(C)cc2)CC(=O)N(Cc2ccccc2Cl)[C@@H]1c1ccc(CO)cc1,1.15
9,O=C(NCC(O)CO)[C@]1(Cc2ccccc2)N=C(c2ccc(OCCCO)cc2)O[C@@H]1c1ccccc1 (stereo partly drawn),0.98
10,O=C(CS)NCCCCCNC(=O)[C@H]1C[C@H]2C(=O)N3CCC[C@H]3C(=O)N2[C@H]1c1ccc(O)cc1,-1.25
11,COc1cccc([C@H]2N[C@H](C(=O)O)CC[C@@H]2C)c1,0.335
12,CC(C)[Si]1(C(C)C)O[C@@H](c2ccccc2)c2cc(C3CC3)nc(-c3ccc(Oc4ccccc4)cc3)c21,-0.889
13,CC(=O)Nc1ccc([C@H]2[C@H](C)CC[C@H]3C(=O)N4[C@@H](CC[C@@H](C)[C@@H]4c4ccc(NC(C)=O)cc4)C(=O)N32)cc1,1.16
14,COc1cc2c(cc1OC)CN(C(=O)[C@@H]1[C@H]3C(=O)O[C@H](c4ccccc4)[C@H](c4ccccc4)N3[C@H](c3ccccc3OCCO)[C@@]13C(=O)Nc1ccccc13)CC2,1.22
15,[N-]=[N+]=NCc1ccccc1C[C@@]1(C(=O)N2CCOCC2)N=C(c2ccc(OCCCO)cc2)O[C@@H]1c1ccccc1N=[N+]=[N-],1.22
16,C=CC[C@]1(C(=O)OC)N=C(c2ccc(OCCCO)cc2)O[C@H]1c1ccccc1CN=[N+]=[N-],0.731
17,CO[C@]12C=C(Br)[C@@H](C[C@@H]1c1ccccc1)[C@@]1(CO1)C2=O,-0.0095
18,C[C@]1(C(=O)NCc2ccccc2)c2ccccc2C(=O)N(Cc2cc(C(F)(F)F)cc(C(F)(F)F)c2)[C@H]1c1ccc(CO)cc1,1.19
